Data: PubChem BioAssay (NCATS)
Results filed as inconclusive are left out. A call without a number means that no potency is given here. Activity calls are given as the source filed them. Calls come from the whole dose curve; as a rule, active = well fitted inhibition curve with a large enough effect; inconclusive = small, poorly fitted or top-dose-only effect; inactive = no such curve, though single readings can be large or run the other way.

biological target: Thioredoxin reductase 1, cytoplasmic (Rattus norvegicus) (UniProt O89049); assay: qHTS Assay for Inhibitors of Mammalian Selenoprotein Thioredoxin Reductase 1 (TrxR1) (AID 488773); details: purified TrxR1 enzyme activity; Potency: inhibition; series mostly up to 57.1 µM; note: nearly all actives have a fitted effect of over 40% in size
Sequence (O89049 whole entry, looked up): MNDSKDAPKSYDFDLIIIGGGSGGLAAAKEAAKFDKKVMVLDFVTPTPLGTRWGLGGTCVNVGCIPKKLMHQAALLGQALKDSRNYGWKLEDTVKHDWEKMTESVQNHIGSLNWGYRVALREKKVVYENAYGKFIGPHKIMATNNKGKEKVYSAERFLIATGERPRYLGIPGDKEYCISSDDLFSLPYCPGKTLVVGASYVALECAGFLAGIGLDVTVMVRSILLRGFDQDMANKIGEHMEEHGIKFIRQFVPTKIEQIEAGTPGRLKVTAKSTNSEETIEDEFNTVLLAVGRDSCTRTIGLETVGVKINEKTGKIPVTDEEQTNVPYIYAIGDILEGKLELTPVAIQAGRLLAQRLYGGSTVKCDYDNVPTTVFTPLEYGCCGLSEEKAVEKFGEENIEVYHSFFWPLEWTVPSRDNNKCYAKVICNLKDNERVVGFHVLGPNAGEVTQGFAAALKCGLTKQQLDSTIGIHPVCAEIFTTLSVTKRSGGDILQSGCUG
Procedure, shortened: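 Inhibition is scored from the loss of NADPH fluorescence between first and last reads of an 8-min kinetic run. Selenite (400 uM) was the substrate, added after 15 min compound preincubation at room temperature.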
Potency is the fitted concentration of half-maximal effect.

SMILES | Potency
OCC1O[C@H](O)C(Cl)C(O)C1O (some centres not stated) | inactive
CO/S(=N\S(=O)(=O)c1ccc(Cl)cc1)c1ccc([N+](=O)[O-])cc1 (configuration not stated) | inactive
NS(=O)(=O)C#Cc1ccccc1 | 4.74 µM (active)
NCC1OC(O[C@H]2[C@H](O)[C@@H](OC3C(O)C(N)CC(N)C3OC3OC(CO)C(O)C(O)C3N)O[C@@H]2CO)C(N)C(O)C1O (some centres not stated) | inactive
O=C(O)c1cc([N+](=O)[O-])ccc1NCCCc1ccccc1 | inactive
NCCNC(=O)c1ncsc1-c1cccc(F)c1 | inactive
Cn1cc(C2=C(c3ccc(Cl)cc3Cl)C(=O)NC2=O)c2ccccc21 | inactive
CC1(C)CCC=[N+]1[O-] | inactive
CCNC(=O)[C@H]1O[C@@H](n2cnc3c(N)nc(NCCc4ccc(CCC(=O)O)cc4)nc32)[C@H](O)[C@@H]1O | inactive
Nc1ncnc2c1ncn2[C@@H]1O[C@H](COP(=O)(O)OP(=O)(O)OP(=O)(O)OP(=O)(O)OC[C@@H]2O[C@H](n3cnc4c(N)ncnc43)[C@@H](O)[C@H]2O)[C@@H](O)[C@H]1O | inactive
O=c1[nH]c2cc(C(F)(F)F)ccc2n1-c1cc(C(F)(F)F)ccc1O | inactive
O=C1NC(=O)/C(=C/c2ccc3nccnc3c2)S1 | inactive
O=C1NC(O)=NC1(c1ccccc1)c1ccccc1 | inactive
Nc1nc(SCc2ccc([N+](=O)[O-])cc2)c2ncn([C@@H]3O[C@H](CO)[C@@H](O)[C@H]3O)c2n1 | inactive
Cc1cc(NC(=O)Nc2ccc3c(ccn3C)c2)sn1 | inactive
CCCCCCCCCCCCCCCCCCNC(=O)OCC(COP(=O)([O-])OCC[n+]1ccsc1)OC (configuration not stated) | inactive
Nc1ncnc2c1ncn2[C@@H]1O[C@H](COP(=O)(O)CP(=O)(O)OP(=O)(O)O)[C@@H](O)[C@H]1O | inactive
COc1cc(OC)c(/C=C2/C(=O)Nc3ccccc32)c(OC)c1 | inactive
CNc1ncnc2c1ncn2[C@@H]1O[C@H](CO)[C@@H](O)[C@H]1O | inactive
C=CC(N)CCC(=O)O (configuration not stated) | inactive
CSc1nc(N)c2ncn([C@@H]3O[C@H](COP(=O)(O)OP(=O)(O)OP(=O)(O)O)[C@@H](O)[C@H]3O)c2n1 | inactive
CC[C@@H](C)[C@H]1O[C@]2(CC[C@H]1C)C[C@@H]1C[C@@H](CC=C(C)[C@@H](O[C@H]3C[C@H](OC)[C@@H](O[C@H]4C[C@H](OC)[C@@H](O)[C@H](C)O4)[C@H](C)O3)[C@@H](C)C=CC=C3CO[C@@H]4[C@H](O)C(C)=C[C@@H](C(=O)O1)[C@]34O)O2 | inactive
NC(N)=NC(=O)c1nc(Cl)c(N2CCCCCC2)nc1N | inactive
CC(C)Cc1ccc([C@H](C)C(=O)O)cc1 | inactive
Cc1cc2c(cc1Cl)N(C(=O)Nc1ccc(Oc3cccnc3C)nc1)CC2 | inactive
Fc1ccc(C(OCCCc2cnc[nH]2)c2ccc(F)cc2)cc1 | inactive
COc1ccc(/C=C/C(=O)Nc2ccccc2C(=O)O)cc1OC | inactive
